Hits are enriched below; roughly 1.9% of the tested compounds scored in any of these assays.
CXXC DNA block: qHTS Fluorescence Polarization Assay for Inhibitors of MLL CXXC domain - DNA interaction. Histone-lysine N-methyltransferase 2A (Homo sapiens), Q03164. 0.037% of 290,000 active. Potency, µM (doses to about 115 µM), hits mostly inhibitors. MLL-CXXC / FITC-HOXA9 DNA fluorescence polarization; active = well fitted inhibition curve with a large enough effect in the polarisation, with a control signal flat, not every such curve was filed as active; inconclusive = small, poorly fitted or top-dose-only effect, or effect the other way, or a change in a side signal; inactive = no such curve, though single readings can be large or run the other way; the % refers to the polarisation
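Fluorescence polarization: 7 uM MLL-CXXC (stock) preincubated 5 min with compounds, then 50 nM fluorescein-HOX-A9 DNA (stock) added; 30 min ambient. Buffer 50 mM Tris-HCl pH 7.5, 50 mM NaCl, 1 mM DTT, 0.05% BSA.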
PINK1 expr mod: A Quantitative High throughput Screen to Identify Chemical Modulators of PINK1 Expression | PINK1 immunofluorescence, high-content cytometry, 24 h | Potency, µM (doses to about 76.6 µM), hits mostly activators | 0.2% of 410,000 active; active = well fitted activation curve with a large enough effect; inconclusive = small, poorly fitted or top-dose-only effect; cell line not stated here; note: nearly all actives have a fitted effect of over 65% in size
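PINK1 protein level read as immunofluorescence by microplate cytometer in a fixed, stained stable cell line after 24 h exposure to five compound concentrations, with CCCP as control.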
Menin-MLL FL inh: qHTS Assay for Inhibitors Targeting the Menin-MLL Interaction in MLL Related Leukemias: Competition With Fluorescein Labeled MLL-derived Peptide. Fluorescence polarization, fluorescein-MLL peptide displacement from menin. FP activity change, % at 61.4 µM. 290,000 tested, under 10 active; active = well fitted curve in the direction sought with a large enough effect in the polarisation, not every such curve was filed as active; inconclusive = small, poorly fitted or top-dose-only effect, or effect the other way, or a change in a side signal; inactive = no such curve, though single readings can be large or run the other way; the % refers to the polarisation
ClpP mod: qHTS Assay for Activators of ClpP; ATP-dependent Clp protease proteolytic subunit (Bacillus subtilis (strain 168)), P80244; purified B. subtilis ClpP, FRET peptide cleavage, 20 min; Potency, µM (titrated, usually from 57.5 µM); 1.9% of 340,000 active; active = well fitted falling curve with a large enough effect; inconclusive = small, poorly fitted or top-dose-only effect; inactive = no such curve, though single readings can be large or run the other way; note: the source files actives as falling curves though it sought activators and does not explain the sign; nearly all actives have a fitted effect of over 65% in size
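Buffer: 100 mM Tris/HCl pH8, 100 mM KCl, 0.05% low protease BSA, 2.5% glycerol, 0.01% Tween-20. ClpP 10 microg/mL final; 20 min RT; delta FRET normalized to ADEP and DMSO controls.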
Menin-MLL TR inh: qHTS Assay for Inhibitors Targeting the Menin-MLL Interaction in MLL Related Leukemias: Competition With Texas Red Labeled MLL-derived Mutant Peptide; Menin + Texas Red MLL mutant peptide, fluorescence polarization; Potency, µM (top dose mostly 61.6 µM), hits mostly inhibitors; 0.23% of 270,000 active; active = well fitted inhibition curve with a large enough effect in the polarisation, with a control signal flat, not every such curve was filed as active; inconclusive = small, poorly fitted or top-dose-only effect, or effect the other way, or a change in a side signal; inactive = no such curve, though single readings can be large or run the other way; the % refers to the polarisation
Target sequence (O00255 whole entry, looked up): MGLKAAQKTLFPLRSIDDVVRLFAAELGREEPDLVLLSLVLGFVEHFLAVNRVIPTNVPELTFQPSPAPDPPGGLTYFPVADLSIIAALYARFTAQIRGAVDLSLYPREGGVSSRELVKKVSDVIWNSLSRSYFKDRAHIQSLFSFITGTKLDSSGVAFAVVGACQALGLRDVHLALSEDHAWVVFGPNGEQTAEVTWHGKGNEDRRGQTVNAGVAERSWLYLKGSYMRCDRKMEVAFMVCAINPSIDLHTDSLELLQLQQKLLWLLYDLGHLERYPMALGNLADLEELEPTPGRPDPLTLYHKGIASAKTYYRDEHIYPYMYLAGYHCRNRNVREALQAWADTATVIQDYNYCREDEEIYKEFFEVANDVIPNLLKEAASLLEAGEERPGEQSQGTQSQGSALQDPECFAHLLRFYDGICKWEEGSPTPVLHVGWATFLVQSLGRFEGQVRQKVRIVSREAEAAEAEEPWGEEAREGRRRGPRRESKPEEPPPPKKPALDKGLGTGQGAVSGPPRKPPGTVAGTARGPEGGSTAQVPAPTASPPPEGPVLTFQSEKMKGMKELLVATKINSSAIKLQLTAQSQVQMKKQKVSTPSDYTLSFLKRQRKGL
Epigenetic derep: Quantitative High-Throughput Screen for Regulators of Epigenetic Control | murine LDR cells, GFP reporter derepression, 30 h | Potency, µM (highest dose often 53.9 µM), actives largely listed as activators | 0.2% of 280,000 active | AID 1865, 2009; active = well fitted activation curve with a large enough effect; inconclusive = small, poorly fitted or top-dose-only effect; note: nearly all actives have a fitted effect of over 60% in size
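Reporter derepression read as number of fluorescent GFP-positive objects, 20-120 um in size, counted by laser-scanning cytometer. Mouse LDR line with an epigenetically silenced CMV-GFP locus; compound incubation 30 h, 37 C.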
Large screens that a line does not name were inactive.

O=C(CS(=O)CC(=O)Nc1ccc(Cl)cc1)NCC1OCCc2ccccc21 (configuration not stated)	ClpP mod 11µM
CC1CCN(S(=O)(=O)c2ccc3[nH]cc(C(=O)NCCN4CCOCC4)c(=O)c3c2)CC1	ClpP mod 25µM
CCOC(=O)c1[nH]c2ccccc2c1NC(=O)CCN1CC(C)OC(C)C1 (configuration not stated)	none
Cc1ccccc1C1(CC(=O)N2CCCCC2c2cccnc2)CC(=O)N(C2CCCC2)C1=O (configuration not stated)	none (no result: CXXC DNA block, Menin-MLL FL inh, ClpP mod, Menin-MLL TR inh, Epigenetic derep)
Cc1ccc(NC2=C([N+](=O)[O-])CS(=O)(=O)C2)cc1	none
CCOc1ccc2oc(C(=O)OCC(=O)N3CCCC(C)C3)c(C)c2c1 (configuration not stated)	ClpP mod 28µM (no result: CXXC DNA block, Menin-MLL FL inh, Menin-MLL TR inh, Epigenetic derep)
CCOc1ccc(N2CC(C(=O)Nc3ccc4c(c3)OCCO4)CC2=O)cc1 (configuration not stated)	none (no result: Menin-MLL FL inh, ClpP mod, Menin-MLL TR inh, Epigenetic derep)
COc1ccc(C(=O)N/N=C/c2cc3ccccc3[nH]c2=O)cc1	ClpP mod 28µM
CCOC(=O)c1[nH]c2ccc(OC)cc2c1NC(=S)N1CCN(c2ccccc2)CC1	Menin-MLL TR inh inconclusive
Cc1ccc(S(=O)(=O)N2CCC(c3nc(-c4cccs4)nc4ccccc34)CC2)cc1	none (no result: CXXC DNA block, Menin-MLL FL inh, Menin-MLL TR inh, Epigenetic derep)
Cc1ccn2c(Nc3ccc4c(c3)OCCO4)c(-c3ccc(Cl)s3)nc2c1	ClpP mod 25µM (no result: CXXC DNA block, Menin-MLL FL inh, Menin-MLL TR inh)
Cc1cnc(SCC2CCCO2)nc1C1CCCN(Cc2nc(-c3ccccc3)cs2)C1 (configuration not stated)	none (no result: CXXC DNA block, Menin-MLL FL inh, ClpP mod, Menin-MLL TR inh, Epigenetic derep)
Nc1nc(Nc2ccccc2)nc(N2CCOCC2)c1[N+](=O)[O-]	ClpP mod 15.8µM
CCOc1cccc(CNc2ccc(O)cc2)c1OCc1ccc(Cl)cc1	PINK1 expr mod inconclusive, Menin-MLL TR inh 32µM, Epigenetic derep inconclusive
COc1ccc(OC)c(/C=N\NC(=O)c2ccc(-c3ccccc3)cc2)c1	ClpP mod 28µM (no result: Menin-MLL FL inh, Menin-MLL TR inh, Epigenetic derep)
O=C(NCCC1=CCCCC1)C1CCN(C(=O)N2CCOc3ccccc32)CC1	none (no result: CXXC DNA block, Menin-MLL FL inh, Menin-MLL TR inh)
CCc1ccc(C(=O)NNC(=O)OC)cc1	ClpP mod 14µM
CCOc1ccccc1CNc1ccc(O)cc1	Menin-MLL TR inh 28µM
COc1cccc(Nc2nc(-c3cccc(N4C(=O)c5ccccc5C4=O)c3)cs2)c1	Menin-MLL TR inh 14µM
CCN(C(=O)COC(=O)C1=COCCO1)c1c(N)n(Cc2ccccc2)c(=O)[nH]c1=O	ClpP mod 14µM (no result: CXXC DNA block, Menin-MLL FL inh, Menin-MLL TR inh, Epigenetic derep)
C=CCNC(=O)/C(C#N)=C/c1ccc(SC)cc1	ClpP mod 25µM
COc1cc2c(cc1OC)-c1cc(NC3CCCC3)nc(=O)n1CC2	ClpP mod 32µM
O=C(O)CCC/C=C\C[C@H]1C(=O)C[C@@H](O)[C@@H]1/C=C/[C@@H](O)CCc1ccccc1	none (no result: CXXC DNA block, PINK1 expr mod, ClpP mod)
COc1cc(CN2C(=O)CC[C@@H]3CN(Cc4ccccn4)CC[C@@H]32)cc(OC)c1OC	none (no result: CXXC DNA block, Menin-MLL FL inh, ClpP mod, Menin-MLL TR inh, Epigenetic derep)
CCCOc1ccc2oc(=O)c3c(c2c1)CCCN3C(=O)CN1CCc2ccccc2C1	ClpP mod 18µM, Menin-MLL TR inh inconclusive
O=S(=O)(c1ccc2ncccc2c1)N1CCN(c2nc(-c3cccs3)nc3ccccc23)CC1	ClpP mod 32µM (no result: CXXC DNA block, Menin-MLL FL inh, Menin-MLL TR inh, Epigenetic derep)
CCOC(=O)c1c(C)[nH]c(CCC(=O)NCc2ccc(F)cc2)c1C	none (no result: CXXC DNA block, Menin-MLL FL inh, Menin-MLL TR inh)
COc1ccc(C(c2nnnn2CS(=O)(=O)c2ccc(C)cc2)N2CCN(c3ncccn3)CC2)cc1 (configuration not stated)	ClpP mod 32µM
Fc1ccc(Cn2cccc2C2=NC(c3ccccc3)CO2)cc1 (configuration not stated)	ClpP mod 20µM
O=C(CCCCCn1c(=O)[nH]c2ccccc2c1=O)NCCc1ccccc1	ClpP mod 31.6µM (no result: CXXC DNA block, Menin-MLL FL inh, Menin-MLL TR inh)
O=C(Cc1ccc(Br)cc1)NO	none (no result: CXXC DNA block, Menin-MLL FL inh, Menin-MLL TR inh, Epigenetic derep)
